# Reference: the supplement of paper PMC6555819
# Assays:
# Test in all cases: PBM binding z-score (relative to random genomic background probes); higher = stronger binding; sequences stand for … in GC…GCGATTGACAGCGTAGAATGAAGG
# [1] = system: RARb homodimer (NR concentration 270 nM)
# Procedure, shortened: (§1)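 Binding buffer was PBS pH 7.4 with 2% milk, 0.02% Triton X-100, 1 mM DTT, 0.2 mg/mL BSA and 0.4 mg/ml salmon testes DNA. In it, ligand-free nuclear receptor dimers were incubated 1 h on custom Agilent 4×180K protein-binding microarrays carrying double-stranded probes. Antibodies against each partner (one per run) detected binding, and z-scores were calculated against random background probes after regression normalization of scanned fluorescence.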
# [2] = system: RARg:RXRa (NR concentration 270 nM, RXRa partner concentration 90 nM)
# Procedure, shortened: as §1
# [3] = system: RARg homodimer (NR concentration 270 nM)
# Procedure, shortened: as §1
# [4] = system: RXRa DBDmut IVT, anti-RXR (DBD mutation: RXRa K156A/R161A, NR concentration 90 nM)
# Procedure, shortened: as §1
# [5] = system: RXRa homodimer (NR concentration 180 nM)
# Procedure, shortened: as §1
# [6] = system: THRa:RXRa (NR concentration 90 nM, RXRa partner concentration 90 nM)
# Procedure, shortened: as §1
# [7] = system: THRa homodimer (NR concentration 90 nM)
# Procedure, shortened: as §1
# [8] = system: VDR homodimer (NR concentration 270 nM)
# Procedure, shortened: as §1
sequence,measurement,setting,value
ATAAGTAGGTTAAGGGTCATTCAGGTTGGTTCGC,PBM binding z-score,[1],4.19
same,PBM binding z-score,[2],4.8
same,PBM binding z-score,[3],3.75
same,PBM binding z-score,[4],2.28
same,PBM binding z-score,[5],6.11
same,PBM binding z-score,[6],3.65
same,PBM binding z-score,[7],2.27
same,PBM binding z-score,[8],4.94
ATACTAAGGTGATCGTGAGGTCGTTGATACTAAC,PBM binding z-score,[1],1.76
same,PBM binding z-score,[2],2.89
same,PBM binding z-score,[3],1.27
same,PBM binding z-score,[4],1.35
same,PBM binding z-score,[5],2.06
same,PBM binding z-score,[6],3.7
same,PBM binding z-score,[7],3.46
same,PBM binding z-score,[8],3.43
TCAGACAGGTGAAGGTAACCCAGGTACGCAGTCG,PBM binding z-score,[1],1.25
same,PBM binding z-score,[2],0.745
same,PBM binding z-score,[3],0.803
same,PBM binding z-score,[4],0.992
same,PBM binding z-score,[5],1.29
same,PBM binding z-score,[6],1.48
same,PBM binding z-score,[7],0.57
same,PBM binding z-score,[8],0.454
TCGAGTAGGTTACAAATGGGGCATTCAGCTTTCT,PBM binding z-score,[1],0.369
same,PBM binding z-score,[2],0.68
same,PBM binding z-score,[3],0.323
same,PBM binding z-score,[4],0.884
same,PBM binding z-score,[5],0.39
same,PBM binding z-score,[6],0.1
same,PBM binding z-score,[7],-0.394
same,PBM binding z-score,[8],-0.133
GATACAGGGACAGCTAGAGGCCAGAGTATGGAAA,PBM binding z-score,[1],0.97
same,PBM binding z-score,[2],0.522
same,PBM binding z-score,[3],1.01
same,PBM binding z-score,[4],-0.496
same,PBM binding z-score,[5],0.185
same,PBM binding z-score,[6],0.508
same,PBM binding z-score,[7],0.191
same,PBM binding z-score,[8],-0.0729
TATACAGGGACAAAGGCCAGAGTACGAATGTCGA,PBM binding z-score,[1],1.4
same,PBM binding z-score,[2],1.29
same,PBM binding z-score,[3],1.58
same,PBM binding z-score,[4],-0.217
same,PBM binding z-score,[5],0.385
same,PBM binding z-score,[6],0.949
same,PBM binding z-score,[7],-0.0231
same,PBM binding z-score,[8],0.738
CCTCGGAGGCCAACAGGAGGTCAGAGCTGCCAGA,PBM binding z-score,[1],3.63
same,PBM binding z-score,[2],4.76
same,PBM binding z-score,[3],3.41
same,PBM binding z-score,[4],-0.221
same,PBM binding z-score,[5],2.34
same,PBM binding z-score,[6],2.41
same,PBM binding z-score,[7],0.431
same,PBM binding z-score,[8],0.821
TCTGCGAGGTCAACGATGGTCAGCTAATCTGCTA,PBM binding z-score,[1],4.5
same,PBM binding z-score,[2],6.57
same,PBM binding z-score,[3],7.19
same,PBM binding z-score,[4],3.91
same,PBM binding z-score,[5],7.18
same,PBM binding z-score,[6],4.26
same,PBM binding z-score,[7],2.92
same,PBM binding z-score,[8],3.6
ATCTCTAGGTAACCAAGTTCAGCGAATGCCGAAC,PBM binding z-score,[1],1.63
same,PBM binding z-score,[2],1.03
same,PBM binding z-score,[3],1.06
same,PBM binding z-score,[4],0.597
same,PBM binding z-score,[5],0.733
same,PBM binding z-score,[6],1.51
same,PBM binding z-score,[7],0.797
same,PBM binding z-score,[8],2.79
GCAGACAGGCGAAACGCAGGTAACTCAGGGTGGC,PBM binding z-score,[1],-0.842
same,PBM binding z-score,[2],-0.359
same,PBM binding z-score,[3],-0.272
same,PBM binding z-score,[4],-0.577
same,PBM binding z-score,[5],-0.167
same,PBM binding z-score,[6],0.338
same,PBM binding z-score,[7],-0.81
same,PBM binding z-score,[8],-0.974
TAGCCTAGGTCATTGGTCCAGTATAGTACGCATC,PBM binding z-score,[1],2.86
same,PBM binding z-score,[2],3.61
same,PBM binding z-score,[3],3.82
same,PBM binding z-score,[4],1.98
same,PBM binding z-score,[5],2.74
same,PBM binding z-score,[6],2.84
same,PBM binding z-score,[7],1.47
same,PBM binding z-score,[8],1.51
AGAATGTGGTTATTAAGATCAGGGAATTGCGGTC,PBM binding z-score,[1],0.199
same,PBM binding z-score,[2],-0.113
same,PBM binding z-score,[3],0.223
same,PBM binding z-score,[4],-0.0893
same,PBM binding z-score,[5],0.0791
same,PBM binding z-score,[6],0.147
same,PBM binding z-score,[7],0.17
same,PBM binding z-score,[8],0.201
GGAGCGAGGGCAAGTTGATAGCAGAGTTTGATGG,PBM binding z-score,[1],1.55
same,PBM binding z-score,[2],1.41
same,PBM binding z-score,[3],1.95
same,PBM binding z-score,[4],2.04
same,PBM binding z-score,[5],0.51
same,PBM binding z-score,[6],0.876
same,PBM binding z-score,[7],0.0322
same,PBM binding z-score,[8],1.48
